The whole screen tested about 69,000 compounds, of which about 8,600 (12%) showed an effect of 50% or more. Only a selection was taken, and strong results are over-represented in it overall.
These compounds were tested on Plasmodium berghei (assay: Screen against P. berghei liver stage (PbLuc), transformed with Luciferase, at 10uM). Details: tested at 10 uM.
Type: functional, HepG2

In order of rising INHIBITION:
1. O=C(OCC1CCCN1)c1cccc(NC(=O)c2ccco2)c1 (stereo not given)  -142%
2. CCOc1ncccc1C(=O)N1CCCC(c2nncn2C)C1 (stereo not given)  -98.8%
3. N#CCCN(Cc1cccnc1)C(=O)c1ccc(OCC2CC2)cc1  -92.2%
4. N#CCCN(CCC#N)C(=O)c1ccc(OCC2CC2)cc1  -77.9%
5. Fc1ccc(OC2CCN(Cc3nnc(-c4ccco4)o3)CC2)cc1  -53.1%
6. CCCc1nnc(NC(=O)NC(C)Cn2cccn2)s1 (stereo not given)  -45.6%
7. Cc1cnn(CC2CCCN2C(=O)c2cc(C)nc3[nH]nc(C)c23)c1 (stereo not given)  -37.7%
8. Cc1oncc1C(=O)N[C@@H]1CN(c2ncccn2)C[C@@H]2CCCO[C@@H]21  -34.7%
9. COc1ccc(C)cc1CN(C)CC(N)=O  -33.4%
10. O=C(O)CCc1nc2nccc(C(F)(F)F)n2n1  -25.6%
11. CCn1nc(C)c(CCNC(=O)C2CCCN(C3CCCC3)C2)c1C (stereo not given)  -23.4%
12. CC(C)c1nnc(CN2CCC3(CC2)Nc2ccccc2NC3=O)o1  -20.7%
13. Cn1cnnc1CN1CCC2(CCCN(C3CCCC3)C2=O)C1 (stereo not given)  -15.6%
14. O=c1[nH]c2cn(-c3cccc(Cl)c3)c(=O)n2[nH]1  -14.9%
15. CC(=O)N1CCN(c2cc(-n3cccc3)ncn2)CC1  -12.1%
16. Cc1ccc(S(=O)(=O)N2CCC3(CC(C(=O)NCC(C)C)=NO3)C2)cc1 (stereo not given)  -10.2%
17. Cn1cnc(S(=O)(=O)NCCCN2CCCC2)c1Cl  -9.76%
18. COc1nccc(N2CC[C@H](CO)[C@@H](O)C2)c1C#N  -9.02%
19. COCCN1CCCC2(CCN(c3cc(C)c(C#N)c(C)n3)C2)C1=O (stereo not given)  -8.25%
20. C[C@]1(O)CCN(Cc2ncccc2F)C[C@@H]1Oc1cccc(F)c1  -4.51%
21. CC(C)CNC(=O)C1=NOC2(CCN(Cc3ccoc3)C2)C1 (stereo not given)  -4.26%
22. CN(C)C(=O)N1CCN(c2cc(N3CCCC3CO)ncn2)CC1 (stereo not given)  -3.68%
23. CC(C)CN(CC(O)c1ccc(F)cc1)C(=O)c1csnn1 (stereo not given)  -3.48%
24. CC(C)c1nc(CN2CCN(C(=O)CC3CCCCC3)CC2)no1  -3.21%
25. CCN(CC1CCOC1)C(=O)c1ccn(-c2ccc(OC)cc2)n1 (stereo not given)  -2.48%
26. COc1ccc(C(=O)N(CCC#N)Cc2ccccn2)cc1  -1.37%
27. Cc1ccc(C2COCCN2C(=O)c2ccsc2)o1 (stereo not given)  3.77%
28. COc1ncccc1N(C)C(=O)Cn1cc(-c2ccccc2)nn1  4.34%
29. O=C1CCNc2cc3c(cc2CN1Cc1ccco1)OCO3  4.82%
30. O=C(c1cncnc1)N1C[C@@H]2CC[C@H](Oc3cccc(F)c3)[C@@H]2C1  5.11%
31. Cc1ccc(C(=O)N(CCC#N)Cc2ccccn2)cc1C  5.48%
32. O=C(NCC1CC1)C1=NOC2(CCN(Cc3ccc4c(c3)OCO4)C2)C1 (stereo not given)  6.38%
33. CS(=O)(=O)N1CCN(CC(=O)Nc2cccc(Cl)c2)CC1  6.83%
34. O=C(O)c1ccc(COc2cccc(Cl)c2)s1  8.49%
35. Cc1ccc(CCCC(=O)N2CCCC(CS(N)(=O)=O)C2)s1 (stereo not given)  9.79%
36. CC(C)(C)C(=O)CN1Cc2ccccc2NCCC1=O  10.9%
37. O=C(c1ccc(NC2CC2)nc1)N1CCC(Nc2cccnn2)CC1  11.6%
38. Cc1ccc(N2CCCC(NCc3nnc(-c4ccco4)o3)C2)nn1 (stereo not given)  11.94%
39. CC1CCN(CC(O)CN2CCn3c(nnc3C3CC3)C2)CC1 (stereo not given)  12.3%
40. O=C1CCNc2cc3c(cc2CN1CC1CC1)OCO3  13.1%
41. CCc1nc(CN(C)C2CCN(CCn3cccn3)C2)no1 (stereo not given)  14.1%
42. CCc1nnc(CN2CCC3(CC2)Nc2ccccc2NC3=O)o1  18.2%
43. COc1ccc(CN2CCC3(CC2)CC(CC(=O)NC(C)C)CO3)cc1 (stereo not given)  18.6%
44. O=C(CCn1ccc2cc(Br)ccc21)NCc1ccc(C(=O)O)cc1  19%
45. Cc1nc(CN2CCCC(NCCCOc3ccc(F)cc3)C2)no1 (stereo not given)  19.4%
46. CC(C)CNC(=O)C1=NOC2(CCN(Cc3cccc(C#N)c3)C2)C1 (stereo not given)  20.6%
47. CN1CCN(Cc2cnc3n2CCN(C(=O)c2cnccn2)C3)CC1  20.6%
48. CC(C1CC1)N(C)Cc1nnc(-c2ccco2)o1 (stereo not given)  21.5%
49. Cc1nnc(CN(C)C2CCN(CCc3ccccn3)CC2)o1  21.5%
50. COCC(O)CN1CCC(=O)N(CC2CC2)Cc2ccccc21 (stereo not given)  21.5%
51. Fc1ccc(C(NCc2nnc(C3CC3)o2)C2CCC2)cc1 (stereo not given)  23.9%
52. Cc1cccnc1CN1CC[C@@](C)(O)[C@H](Oc2ccccc2)C1  24.4%
53. C[C@]1(O)CN(Cc2ncccc2F)CC[C@@H]1Oc1ccccc1  24.4%
54. CCCc1noc(CCC(=O)N2CCCCC2Cn2cc(C)cn2)n1 (stereo not given)  28.3%
55. COc1cc(C(=O)N(CCC#N)Cc2ccccn2)ccc1C  29.4%
56. CCn1nc(C)c2c1cnn2CCNS(=O)(=O)CC  30%
57. CCc1nnc2n1CCN(CC(O)CN1CCC(C)CC1)C2 (stereo not given)  30.3%
58. CN1CC(=O)N(c2cnn(C)c2)CC12CCN(CC1CC1)C2 (stereo not given)  30.3%
59. CN(c1cccnn1)[C@@H]1CC[C@@H]2CN(Cc3cccc(C(=O)O)c3)C[C@@H]21  30.6%
60. Cc1ccc(CN2CCC3(CC(C(=O)NCC4CC4)=NO3)C2)cc1C (stereo not given)  31.2%
61. Cc1nc(CN2CCO[C@@H]3CC(COc4ccccn4)C[C@H]32)cs1 (stereo not given in full)  31.5%
62. Cc1cc(S(=O)(=O)NC(=O)CCc2cccnc2)c(C)s1  32%
63. CN1CCN(Cc2cnc3n2CCN(C(=O)c2ccnnc2)C3)CC1  32.2%
64. CCc1ccc(CN2CCC3(CC(C(=O)NCC(C)C)=NO3)C2)o1 (stereo not given)  32.5%
65. O=C1CC(c2cccnc2)C2(CCN(C(=O)c3ccncc3)CC2)N1 (stereo not given)  33.5%
66. O=c1[nH]c2cn(-c3cccc(Cl)c3)c(=O)n2n1Cc1cccc(F)c1  34%
67. Cc1cccc(CN2CCO[C@@H]3CC(COc4ccccn4)C[C@H]32)n1 (stereo not given in full)  35.5%
68. CC(C)CCn1c(=O)n(CCn2cccc2)c2cc(C(=O)O)cnc21  36.7%
69. C[C@]1(O)CN(Cc2cscn2)CC[C@@H]1Oc1cccc(F)c1  38.2%
70. Cc1nccc(CN2CC[C@H](Oc3cccc(F)c3)[C@@](C)(O)C2)n1  38.7%
71. COc1ccc(CC(=O)N2CCN(c3nccn3C)CC2)cc1  40%
72. CN1CCN(Cc2cnc3n2CCN(C(=O)c2ccccn2)C3)CC1  40.4%
73. COC(=O)CN1Cc2cc3c(cc2NCCC1=O)OCO3  41.1%
74. CC(NC(=O)c1cccs1)C(=O)NS(=O)(=O)c1ccc(C#N)cc1 (stereo not given)  42.1%
75. CC(CNC(=O)CCc1ccco1)N1CCc2sccc2C1 (stereo not given)  42.5%
76. CN1CCN(Cc2cnc3n2CCN(C(=O)c2ccncc2)C3)CC1  42.7%
77. CC(=O)NCC(=O)N1CCC2(CC1)NC(=O)CC2c1cnn(C)c1 (stereo not given)  43.1%
78. COCCN1C(=O)CC[C@@H]2[C@@H]1CCN2S(=O)(=O)C1CC1  43.9%
79. COCc1ccc(C(=O)N(CCC#N)Cc2ccccn2)cc1  44%
80. CCOc1c(C(N)=O)cn(C)c1-c1nc2cc(NC(C)=O)ccc2n1C  44.3%
81. O=C(c1n[nH]c(=O)c2ccccc12)N1CCCC1Cn1cccn1 (stereo not given)  45.9%
82. CCc1n[nH]c(=O)c(C(=O)N2CCOC3(CCCC3)C2)c1CC  48.2%
83. O=C1CC[C@@H]2[C@@H](CCN2S(=O)(=O)C2CC2)N1CC1CC1  49.4%
84. CC(NC(=O)c1cccs1)C(=O)NS(=O)(=O)c1cccc(C#N)c1 (stereo not given)  49.9%
85. C[C@]1(O)CN(Cc2ncccc2F)CC[C@@H]1Oc1cccc(F)c1  50.1%
86. c1ccc(C(NCc2nnc(-c3ccco3)o2)C2CCC2)cc1 (stereo not given)  50.8%
87. CCOc1cccc(C(=O)N(CCC#N)Cc2ccccn2)c1  51.7%
88. N#Cc1cccc(CN2CCC3(CC(C(=O)NCC4CC4)=NO3)C2)c1 (stereo not given)  52%
89. CC(C)(C)CN1Cc2cc3c(cc2NCCC1=O)OCO3  52.5%
90. CC(NC(=O)c1cccs1)C(=O)NS(=O)(=O)Cc1ccc(C#N)cc1 (stereo not given)  53.3%
91. c1ccc(OCC2C[C@@H]3[C@@H](C2)OCCN3Cc2ccoc2)nc1 (stereo not given in full)  54.4%
92. O=C1Nc2ccccc2NC12CCN(Cc1nnc(C3CC3)o1)CC2  56.1%
93. CN1CCN(Cc2cnc3n2CCN(C(=O)c2ccoc2)C3)CC1  59%
94. N#CCCN(Cc1ccccn1)C(=O)c1cccc(CN2CCCC2)c1  61.8%
95. C[C@]1(O)CN(Cc2ncc[nH]2)CC[C@@H]1Oc1cccc(F)c1  61.9%
96. CCN1Cc2cc3c(cc2NCCC1=O)OCO3  64.6%
97. Cc1cccc(C(=O)N2CCn3c(CN4CCN(C)CC4)cnc3C2)n1  68.4%
98. N#CCCN(Cc1ccco1)C(=O)c1ccc(OCC2CC2)cc1  69.5%
99. Cc1cccnc1CN1CC[C@H](Oc2cccc(F)c2)[C@@](C)(O)C1  75.3%
100. Cc1cccc(CN2CCC3(CC(C(=O)NCC(C)C)=NO3)C2)c1 (stereo not given)  76.2%
101. Cc1nnc2n1CCN(CC(O)CN1CCC(C)CC1)C2 (stereo not given)  78.2%
102. COc1ccc(CN2CCC3(CC(C(=O)NCC(C)C)=NO3)C2)cc1 (stereo not given)  78.2%
103. CC(C)CNC(=O)C1=NOC2(CCN(Cc3ccc(C(C)C)cc3)C2)C1 (stereo not given)  80.2%
104. Fc1ccc(C(NCc2nnc(-c3ccco3)o2)C2CCC2)cc1 (stereo not given)  82.3%
105. O=C1CC[C@H]2[C@H](CCN2S(=O)(=O)C2CC2)N1CCN1CCCC1  85.6%

Reference: ChEMBL document CHEMBL4513216, “Probing the Open Global Health Chemical Diversity Library for Multistage-Active Starting Points for Next-Generation Antimalarials” (ACS Infect Dis, 2020)
